Reference: PubChem BioAssay (Tox21)
Results filed as inconclusive are left out. Active and inactive are the calls of the source. Unless noted, calls come from the whole dose curve; as a rule, active = well fitted curve in the direction sought with a large enough effect in the repeat runs; inconclusive = weak or mixed curves; inactive = no such curve, though single readings can be large; an effect the other way counts as inactive or inconclusive.

How the values were obtained:
[1] = biological target: Thyrotropin receptor (Homo sapiens) (UniProt P16473); assay: qHTS assay to identify small molecule antagonists of the thyroid stimulating hormone receptor (TSHR) signaling pathway (AID 1259385; calls by dose curve; note: nearly all actives have a fitted effect of over 20% in size)
Summary of the method: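 TSHR-HEK293 cells were plated and held 18 h at 37C/5% CO2, then given compound plus Ro20-1724 and stimulated with TSH at 1.5 ng/mL final. After 30 min at room temperature, cAMP was detected with cAMP-d2/anti-cAMP-cryptate (1 h) by fluorescence.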

[2] = qHTS assay to identify small molecule agonists of the estrogen receptor alpha (ER-alpha) signaling pathway in the presence of an antagonist - cell viability counter screen (AID 1259386);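 note: series mostly up to about 92 µM; cells exposed to compounds for 22 h at 37 °C before the viability read; nearly all actives have a fitted effect of over 30% in size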
Summary of the method: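 Fluorescent CellTiter-Fluor viability signal from VM7Luc4E2 cells, with the reagent added during the final hour of a 22hr compound exposure at 37C in the presence of 10.0nM ICI-182,780.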

[3] = biological target: Progesterone receptor (Homo sapiens) (UniProt P06401); assay: qHTS assay to identify small molecule agonists of the progesterone receptor (PR) signaling pathway (AID 1346784; calls by dose curve; note: nearly all actives have a fitted effect of over 30% in size)
Summary of the method: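 The screen uses PR-UAS-bla HEK 293T cells in charcoal-stripped serum (2%). Compounds are applied for 16 hr at 37C after a 6 hr pre-incubation, and reporter activity is detected with a FRET beta-lactamase substrate after 2 hr at room temperature.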

[4] = biological target: Progesterone receptor (Homo sapiens) (UniProt P06401); assay: qHTS assay to identify small molecule antagonists of the progesterone receptor (PR) signaling pathway (AID 1346795; active = well fitted inhibition curve with a large enough effect in the signal ratio in the repeat runs, not every such curve was filed as active; the % refers to the signal ratio)
Summary of the method: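 After 6 hr plating at 37C in 2% stripped-serum medium, PR-UAS-bla HEK293T cells got compounds, then 1 nM R5020. Sixteen hours later, LiveBLAzer substrate was applied for 2 hr at room temperature and fluorescence was recorded.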

[5] = qHTS assay to identify small molecule antagonists of the progesterone receptor (PR) signaling pathway - cell viability counter screen (AID 1346798); note: series mostly up to about 92 µM; nearly all actives have a fitted effect of over 50% in size
Summary of the method: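 Viability was determined by ATP-based luminescence (CellTiter-Glo) in PR-UAS-bla HEK293T cells cultured in 2% charcoal-stripped serum and incubated 16 hr with compounds under R5020 stimulation.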

[6] = qHTS assay to identify small molecule agonists of the progesterone receptor (PR) signaling pathway - cell viability counter screen (AID 1346799; calls by dose curve; note: nearly all actives have a fitted effect of over 45% in size)
Summary of the method: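 Viability was scored by ATP luminescence (CellTiter-Glo, 30 min, room temperature) in the same wells used for the reporter readout, after 16 hr compound exposure of PR-UAS-bla HEK293T cells.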

[7] = qHTS assay to identify small molecule antagonists of the TGF-beta/Smad signaling pathway - cell viability counter screen (AID 1346824); note: nearly all actives have a fitted effect of over 50% in size
Summary of the method: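 SBE-bla HEK 293T cells were plated overnight at 37 C, then given compounds in DMSO plus TGF-beta1 (added as 0.25 ng/mL solution) for 5 hr. After the bla read, CellTiter-Glo was added to the same wells and luminescence read after 30 min at room temperature.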

[8] = qHTS assay to identify small molecule agonists of the TGF-beta/Smad signaling pathway - cell viability counter screen (AID 1346829); note: top concentration of the series differs between compounds; nearly all actives have a fitted effect of over 45% in size
Summary of the method: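 CellTiter-Glo luminescence readout; SBE-bla HEK 293T cells, overnight plating, compound 5 hr at 37 C/5% CO2, then bla substrate 2 hr RT, then CellTiter-Glo 30 min RT.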

[9] = qHTS assay to identify small molecule agonists of the TGF-beta/Smad signaling pathway (AID 1346859; active = well fitted activation curve with a large enough effect in the signal ratio in the repeat runs, not every such curve was filed as active; the % refers to the signal ratio; note: series mostly up to about 77 µM)
Summary of the method: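 Dual-wavelength fluorescence (460/530 nm emission) quantified beta-lactamase expression under the Smad binding element in HEK 293T cells following 5 hr compound treatment at 37 C.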

[10] = Human pregnane X receptor (PXR) small molecule agonists, qHTS cell viability counter screen (AID 1346977); note: nearly all actives have a fitted effect of over 50% in size
Summary of the method: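 HepG2 cells stably carrying the PXR-Luc reporter are cultured with 5% charcoal-stripped FBS and treated with compounds for 24hr. CellTiter-Fluor is added at 23hr and fluorescence is read after 1hr.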

[11] = Caspase-3/7 induction in HepG2 cells by small molecules, qHTS assay (AID 1346978); note: nearly all actives have a fitted effect of over 15% in size
Summary of the method: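 Wild-type HepG2 cells (2,000/well) were settled 5 h at 37 C, 5% CO2, then exposed to compounds in DMSO for 17 h. Caspase-3/7 activity was read by luminescence 30 min after adding Caspase-Glo 3/7 reagent at room temperature.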

[12] = Caspase-3/7 induction in CHO-K1 cells by small molecules, qHTS cell viability counter screen (AID 1346979); note: nearly all actives have a fitted effect of over 35% in size
Summary of the method: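 Seeding: 1,500 CHO-K1 cells/well. Rest: 5hr, 37C. Treatment: compounds in DMSO, 16hr. Read: CellTiter-Fluor, 1hr, fluorescence.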

[13] = Caspase-3/7 induction in CHO-K1 cells by small molecules, qHTS assay (AID 1346980); note: nearly all actives have a fitted effect of over 15% in size
Summary of the method: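 Wild-type cells were seeded at 1,500 per well and settled 5 hr at 37 C, 5% CO2, then exposed to DMSO-dissolved compounds for 17 hr. Caspase-Glo 3/7 reagent was added, and luminescence was read after 30min at room temperature.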

[14] = Caspase-3/7 induction in HepG2 cells by small molecules, qHTS cell viability counter screen (AID 1346981); note: series mostly up to about 92 µM; nearly all actives have a fitted effect of over 30% in size
Summary of the method: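 Counter screen for cytotoxicity: HepG2 exposed 16 hr to compounds, then CellTiter-Fluor viability signal (fluorescence, 1 hr reagent incubation).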

[15] = biological target: Nuclear receptor subfamily 1 group I member 2 (Homo sapiens) (UniProt O75469); assay: Human pregnane X receptor (PXR) small molecule agonists, qHTS assay (AID 1346982); note: nearly all actives have a fitted effect of over 35% in size
Summary of the method: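 Luminescence (ONE-Glo, 30 min RT) after 24 hr compound exposure of PXR-Luc HepG2 cells; cells rested 5 hr post-plating in 5% charcoal-stripped FBS medium.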

[16] = biological target: Thyrotropin-releasing hormone receptor (Homo sapiens) (UniProt P34981); assay: qHTS assay to identify small molecule antagonists of the thyrotropin-releasing hormone receptor (TRHR) signaling pathway (AID 1346877; active = well fitted inhibition curve with a large enough effect in the repeat runs, not every such curve was filed as active; note: series mostly up to about 51 µM)
Summary of the method: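 In this cell-based calcium flux format, HEK293 cells expressing TRHR received test compound for 5 min before the agonist TRH (1 nM final). Dye loading lasted 2 h at 37 °C.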

[17] = biological target: Thyrotropin-releasing hormone receptor (Homo sapiens) (UniProt P34981); assay: qHTS assay to identify small molecule agonists of the thyrotropin-releasing hormone receptor (TRHR) signaling pathway (AID 1346891; calls by dose curve; note: series mostly up to about 58 µM)
Summary of the method: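 Kinetic fluorescence (3 min, 1 s intervals) reported intracellular calcium after compound transfer onto TRHR-Hek293 cells pre-loaded with dye for 2 h at 37 °C.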

[18] = biological target: Nuclear receptor subfamily 1 group I member 2 (Rattus norvegicus) (UniProt Q9R1A7); assay: Rat pregnane X receptor (rPXR) activation by small molecules, qHTS assay (AID 1346983); conditions: rPXR luciferase reporter cells, One-Glo luminescence, 24 h; hits give high values; note: nearly all actives have a fitted effect of over 20% in size
Summary of the method: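 Cell-based rPXR luciferase reporter assay, 2,000 cells per well, rested 5hr at 37 C before compound addition in DMSO, then 24 hr at 37 C. One-Glo reagent was added and luminescence read after 30 min at room temperature.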
% is set by controls: 0 for no effect and ±100 for the full control effect.

Chain of Progesterone receptor (Homo sapiens) (P06401 whole entry, looked up): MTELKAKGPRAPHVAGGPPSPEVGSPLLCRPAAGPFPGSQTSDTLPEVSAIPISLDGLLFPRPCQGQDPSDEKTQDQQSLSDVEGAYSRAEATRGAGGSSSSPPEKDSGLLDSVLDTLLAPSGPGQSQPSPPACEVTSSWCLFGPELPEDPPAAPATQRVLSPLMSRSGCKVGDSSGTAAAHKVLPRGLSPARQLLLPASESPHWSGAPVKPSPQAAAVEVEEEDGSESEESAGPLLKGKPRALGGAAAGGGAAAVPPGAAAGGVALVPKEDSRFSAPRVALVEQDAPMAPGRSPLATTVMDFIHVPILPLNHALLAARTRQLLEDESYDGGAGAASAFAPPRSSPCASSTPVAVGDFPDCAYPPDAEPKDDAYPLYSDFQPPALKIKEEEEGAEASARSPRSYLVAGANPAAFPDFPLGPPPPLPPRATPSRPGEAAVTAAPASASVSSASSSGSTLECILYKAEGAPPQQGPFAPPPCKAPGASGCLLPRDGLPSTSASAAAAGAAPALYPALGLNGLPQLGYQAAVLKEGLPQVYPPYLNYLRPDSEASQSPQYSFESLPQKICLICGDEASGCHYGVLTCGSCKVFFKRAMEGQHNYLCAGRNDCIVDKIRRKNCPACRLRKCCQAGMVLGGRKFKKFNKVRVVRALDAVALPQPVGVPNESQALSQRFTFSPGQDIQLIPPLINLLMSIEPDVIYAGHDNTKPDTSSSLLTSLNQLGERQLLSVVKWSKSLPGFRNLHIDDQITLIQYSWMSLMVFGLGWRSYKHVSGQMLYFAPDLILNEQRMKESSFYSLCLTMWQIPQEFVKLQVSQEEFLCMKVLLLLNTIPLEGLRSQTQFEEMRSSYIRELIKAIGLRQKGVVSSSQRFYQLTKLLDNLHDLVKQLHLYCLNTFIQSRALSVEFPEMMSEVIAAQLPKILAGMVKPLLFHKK
Chain of Thyrotropin-releasing hormone receptor (Homo sapiens) (P34981 whole entry, looked up): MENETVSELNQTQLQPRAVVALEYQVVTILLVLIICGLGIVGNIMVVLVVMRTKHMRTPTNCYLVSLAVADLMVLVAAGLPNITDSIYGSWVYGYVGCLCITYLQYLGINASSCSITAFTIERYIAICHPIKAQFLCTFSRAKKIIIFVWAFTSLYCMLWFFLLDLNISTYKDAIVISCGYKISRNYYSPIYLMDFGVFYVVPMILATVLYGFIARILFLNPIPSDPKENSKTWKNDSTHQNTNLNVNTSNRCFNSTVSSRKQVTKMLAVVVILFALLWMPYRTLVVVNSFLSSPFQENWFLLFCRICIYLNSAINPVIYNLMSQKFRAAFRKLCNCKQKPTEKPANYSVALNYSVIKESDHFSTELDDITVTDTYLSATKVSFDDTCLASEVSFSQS
Chain of Nuclear receptor subfamily 1 group I member 2 (Homo sapiens) (O75469 whole entry, looked up): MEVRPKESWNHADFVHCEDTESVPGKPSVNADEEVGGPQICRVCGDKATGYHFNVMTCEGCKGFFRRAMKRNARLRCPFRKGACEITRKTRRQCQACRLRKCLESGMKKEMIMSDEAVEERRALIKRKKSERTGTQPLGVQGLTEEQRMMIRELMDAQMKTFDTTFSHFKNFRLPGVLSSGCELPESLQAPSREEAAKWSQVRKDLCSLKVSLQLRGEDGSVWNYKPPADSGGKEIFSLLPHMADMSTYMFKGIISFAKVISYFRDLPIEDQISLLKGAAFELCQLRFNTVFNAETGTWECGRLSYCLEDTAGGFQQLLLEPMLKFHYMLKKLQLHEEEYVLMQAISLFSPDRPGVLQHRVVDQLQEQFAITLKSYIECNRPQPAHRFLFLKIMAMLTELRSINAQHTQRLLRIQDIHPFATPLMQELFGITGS
Chain of Thyrotropin receptor (Homo sapiens) (P16473 whole entry, looked up): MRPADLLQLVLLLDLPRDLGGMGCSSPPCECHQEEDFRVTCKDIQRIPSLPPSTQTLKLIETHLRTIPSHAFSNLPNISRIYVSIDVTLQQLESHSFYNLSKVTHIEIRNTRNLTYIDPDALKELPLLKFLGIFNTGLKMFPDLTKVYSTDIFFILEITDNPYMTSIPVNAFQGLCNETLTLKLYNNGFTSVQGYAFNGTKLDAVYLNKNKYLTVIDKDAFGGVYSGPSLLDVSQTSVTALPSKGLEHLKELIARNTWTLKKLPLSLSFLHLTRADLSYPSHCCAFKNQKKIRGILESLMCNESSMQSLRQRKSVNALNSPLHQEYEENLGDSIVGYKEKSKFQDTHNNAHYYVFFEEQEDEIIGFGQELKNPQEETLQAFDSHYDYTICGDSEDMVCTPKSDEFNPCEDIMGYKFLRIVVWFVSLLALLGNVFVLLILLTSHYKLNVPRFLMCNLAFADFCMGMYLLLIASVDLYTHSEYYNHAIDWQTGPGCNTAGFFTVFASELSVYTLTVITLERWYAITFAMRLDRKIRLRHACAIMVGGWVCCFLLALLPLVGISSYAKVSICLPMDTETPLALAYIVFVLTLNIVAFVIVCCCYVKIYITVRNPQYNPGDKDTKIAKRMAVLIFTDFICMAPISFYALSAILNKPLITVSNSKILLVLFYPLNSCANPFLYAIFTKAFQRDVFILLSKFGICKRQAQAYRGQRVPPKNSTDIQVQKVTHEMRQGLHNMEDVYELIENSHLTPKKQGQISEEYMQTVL
Chain of Nuclear receptor subfamily 1 group I member 2 (Rattus norvegicus) (Q9R1A7 whole entry, looked up): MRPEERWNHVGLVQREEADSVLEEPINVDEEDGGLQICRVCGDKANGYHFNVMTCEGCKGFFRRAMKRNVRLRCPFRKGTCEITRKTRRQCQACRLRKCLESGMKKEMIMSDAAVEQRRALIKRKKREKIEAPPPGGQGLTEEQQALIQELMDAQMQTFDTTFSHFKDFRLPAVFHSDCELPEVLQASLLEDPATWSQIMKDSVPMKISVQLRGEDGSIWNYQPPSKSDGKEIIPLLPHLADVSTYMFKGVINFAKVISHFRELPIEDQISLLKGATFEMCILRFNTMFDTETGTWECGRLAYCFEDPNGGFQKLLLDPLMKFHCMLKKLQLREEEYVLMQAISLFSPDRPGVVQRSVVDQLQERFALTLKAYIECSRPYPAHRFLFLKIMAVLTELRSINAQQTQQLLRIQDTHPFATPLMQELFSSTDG

O=C(O)CN(CCOCCOCCN(CC(=O)O)CC(=O)O)CC(=O)O
inactive: activity change, negative = inhibition [1] 0.526% [at 0.349 µM] | activity change, negative = cytotoxicity [2] 2.94% [at 0.349 µM] | activation [3] -1.13% [at 0.349 µM] | activity change, negative = inhibition [4] 0.191% [at 0.348 µM] | activity change, negative = cytotoxicity [5] 5.83% [at 0.348 µM] | activity change, negative = cytotoxicity [6] 5.81% [at 0.349 µM] | viability change, negative = cytotoxic [7] 3.24% [at 0.29 µM] | activity change, negative = cytotoxicity [8] 0.742% [at 0.29 µM] | activation [9] 3.14% [at 0.29 µM] | activity change, negative = cytotoxicity [10] 6.91% [at 0.349 µM] | caspase activation [11] -0.864% [at 0.349 µM] | activity change, negative = cytotoxicity [12] 10.9% [at 0.349 µM] | caspase-3/7 activation [13] 0.707% [at 0.349 µM] | activity change, negative = cytotoxicity [14] 2.16% [at 0.349 µM] | activation [15] -3.68% [at 0.349 µM]

C[N+](C)(C)CC(O)CC(=O)[O-] (configuration not stated)
inactive: Potency [1] | Potency [2] | Potency [3] | Potency [4] | Potency [5] | Potency [6] | Potency [7] | outcome [8] | outcome [9] | outcome [16] | outcome [17] | Potency [12] | outcome [13] | Potency [14] | max activation [18] 7.16%

CC/C=C\CCOC(C)=O
inactive: Potency [1] | Potency [2] | Potency [3] | Potency [4] | Potency [5] | Potency [6] | Potency [7] | outcome [8] | outcome [9] | Potency [11] | Potency [12] | outcome [13] | Potency [14] | Potency [15]

Nc1cc(=O)[nH]c(N)n1
inactive: Potency [1] | Potency [2] | Potency [3] | Potency [4] | Potency [5] | Potency [6] | Potency [7] | outcome [8] | outcome [9] | outcome [16] | outcome [17] | Potency [12] | outcome [13] | Potency [14] | Potency [15]

CCSC(=O)N(CC(C)C)CC(C)C
inactive: Potency [1] | Potency [2] | Potency [3] | Potency [4] | Potency [5] | Potency [6] | Potency [7] | outcome [8] | outcome [9] | Potency [10] | Potency [11] | Potency [12] | outcome [13] | Potency [14] | Potency [15]

CN1N=C(C(N)=O)CCC1=O
inactive: Potency [1] | Potency [2] | Potency [3] | Potency [4] | Potency [5] | Potency [6] | Potency [7] | outcome [8] | outcome [9] | Potency [10] | Potency [11] | Potency [12] | outcome [13] | Potency [14] | Potency [15]

CCCCCCCCCCCCN(CCCCCCCCCCCC)CCCCCCCCCCCC
inactive: Potency [1] | Potency [2] | Potency [3] | Potency [4] | Potency [5] | Potency [6] | Potency [7] | outcome [8] | outcome [9] | Potency [11] | outcome [13] | Potency [14] | Potency [15]

Oc1ccc(C2CNCCc3c2cc(O)c(O)c3Cl)cc1 (configuration not stated)
inactive: Potency [1] | Potency [2] | Potency [3] | Potency [4] | Potency [5] | Potency [6] | Potency [7] | outcome [8] | outcome [9] | Potency [10] | Potency [11] | Potency [12] | outcome [13] | Potency [14] | Potency [15]
